Assay results from the supplement of paper PMC4466140.

molecular target: AgAbp1; test: SPOT peptide array binding signal intensity (averaged, normalized) (arbitrary units (background-subtracted, floor 0; scale differs between SH3 domains)); higher = stronger binding of the SH3 domain to the peptide
How it was run: (§1)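 Four yeast species supplied the SH3 domains, which were expressed as GST fusions in E. coli BL21(DE3) and purified on glutathione Sepharose. Incubation with cellulose membranes carrying synthetic 15-mer peptides, cysteines exchanged for serines, ran overnight at 4°C at 10 μg/ml in TBS-based blocking buffer. Binding signal is reported as normalized, background-subtracted spot intensity averaged over replicates, in arbitrary units not shared between domains.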

Binder | SPOT peptide array binding signal intensity
RTIRKLPLMSLSEYF | 7.5

molecular target: AgBbc1; test: as above
How it was run: as §1

Binder | SPOT peptide array binding signal intensity
RTIRKLPLMSLSEYF | 14.5

molecular target: AgBem1-D1; test: as above
How it was run: as §1

Binder | SPOT peptide array binding signal intensity
RTIRKLPLMSLSEYF | 106

molecular target: AgBzz1-D1; test: as above
How it was run: as §1

Binder | SPOT peptide array binding signal intensity
RTIRKLPLMSLSEYF | 8

molecular target: AgBzz1-D2; test: as above
How it was run: as §1

Binder | SPOT peptide array binding signal intensity
RTIRKLPLMSLSEYF | 21

molecular target: AgCyk3; test: as above
How it was run: as §1

Binder | SPOT peptide array binding signal intensity
RTIRKLPLMSLSEYF | 0.5

molecular target: AgFus1; test: as above
How it was run: as §1

Binder | SPOT peptide array binding signal intensity
RTIRKLPLMSLSEYF | 345

molecular target: AgHof1; test: as above
How it was run: as §1

Binder | SPOT peptide array binding signal intensity
RTIRKLPLMSLSEYF | 34.5

molecular target: AgHse1; test: as above
How it was run: as §1

Binder | SPOT peptide array binding signal intensity
RTIRKLPLMSLSEYF | 356

molecular target: AgLsb1; test: as above
How it was run: as §1

Binder | SPOT peptide array binding signal intensity
RTIRKLPLMSLSEYF | ≤ 0

molecular target: AgLsb4; test: as above
How it was run: as §1

Binder | SPOT peptide array binding signal intensity
RTIRKLPLMSLSEYF | 61.5

molecular target: AgMyo5; test: as above
How it was run: as §1

Binder | SPOT peptide array binding signal intensity
RTIRKLPLMSLSEYF | 0.25

molecular target: AgNbp2; test: as above
How it was run: as §1

Binder | SPOT peptide array binding signal intensity
RTIRKLPLMSLSEYF | 379

molecular target: AgRvs167; test: as above
How it was run: as §1

Binder | SPOT peptide array binding signal intensity
RTIRKLPLMSLSEYF | 3

molecular target: AgSho1; test: as above
How it was run: as §1

Binder | SPOT peptide array binding signal intensity
RTIRKLPLMSLSEYF | 122

molecular target: AgSla1-D1-D2; test: as above
How it was run: as §1

Binder | SPOT peptide array binding signal intensity
RTIRKLPLMSLSEYF | 46

molecular target: AgSla1-D3; test: as above
How it was run: as §1

Binder | SPOT peptide array binding signal intensity
RTIRKLPLMSLSEYF | 8

molecular target: CaAbp1-D1; test: as above
How it was run: as §1

Binder | SPOT peptide array binding signal intensity
RTIRKLPLMSLSEYF | 285

molecular target: CaAbp1-D2; test: as above
How it was run: as §1

Binder | SPOT peptide array binding signal intensity
RTIRKLPLMSLSEYF | 123

molecular target: CaBbc1; test: as above
How it was run: as §1

Binder | SPOT peptide array binding signal intensity
RTIRKLPLMSLSEYF | 42.5

molecular target: CaBem1-D1; test: as above
How it was run: as §1

Binder | SPOT peptide array binding signal intensity
RTIRKLPLMSLSEYF | 66.5

molecular target: CaBzz1-D1; test: as above
How it was run: as §1

Binder | SPOT peptide array binding signal intensity
RTIRKLPLMSLSEYF | 82.5

molecular target: CaBzz1-D2; test: as above
How it was run: as §1

Binder | SPOT peptide array binding signal intensity
RTIRKLPLMSLSEYF | 63.5

molecular target: CaCyk3; test: as above
How it was run: as §1

Binder | SPOT peptide array binding signal intensity
RTIRKLPLMSLSEYF | 59

molecular target: CaFus1; test: as above
How it was run: as §1

Binder | SPOT peptide array binding signal intensity
RTIRKLPLMSLSEYF | 942

molecular target: CaHof1; test: as above
How it was run: as §1

Binder | SPOT peptide array binding signal intensity
RTIRKLPLMSLSEYF | ≤ 0

molecular target: CaHse1; test: as above
How it was run: as §1

Binder | SPOT peptide array binding signal intensity
RTIRKLPLMSLSEYF | 121

molecular target: CaLsb1; test: as above
How it was run: as §1

Binder | SPOT peptide array binding signal intensity
RTIRKLPLMSLSEYF | 4.5

molecular target: CaLsb4; test: as above
How it was run: as §1

Binder | SPOT peptide array binding signal intensity
RTIRKLPLMSLSEYF | 282

molecular target: CaMyo5; test: as above
How it was run: as §1

Binder | SPOT peptide array binding signal intensity
RTIRKLPLMSLSEYF | 6

molecular target: CaNbp2; test: as above
How it was run: as §1

Binder | SPOT peptide array binding signal intensity
RTIRKLPLMSLSEYF | 571

molecular target: CaRvs167; test: as above
How it was run: as §1

Binder | SPOT peptide array binding signal intensity
RTIRKLPLMSLSEYF | 42.5

molecular target: CaRvs167-3; test: as above
How it was run: as §1

Binder | SPOT peptide array binding signal intensity
RTIRKLPLMSLSEYF | 4.75

molecular target: CaSho1; test: as above
How it was run: as §1

Binder | SPOT peptide array binding signal intensity
RTIRKLPLMSLSEYF | 668

molecular target: CaSla1-D1-D2; test: as above
How it was run: as §1

Binder | SPOT peptide array binding signal intensity
RTIRKLPLMSLSEYF | 152

molecular target: CaSla1-D3; test: as above
How it was run: as §1

Binder | SPOT peptide array binding signal intensity
RTIRKLPLMSLSEYF | 98.2

molecular target: ScAbp1; test: as above
How it was run: as §1

Binder | SPOT peptide array binding signal intensity
RTIRKLPLMSLSEYF | 23

molecular target: ScBbc1; test: as above
How it was run: as §1

Binder | SPOT peptide array binding signal intensity
RTIRKLPLMSLSEYF | 5.25

molecular target: ScBem1-D1; test: as above
How it was run: as §1

Binder | SPOT peptide array binding signal intensity
RTIRKLPLMSLSEYF | 48

molecular target: ScBzz1-D1; test: as above
How it was run: as §1

Binder | SPOT peptide array binding signal intensity
RTIRKLPLMSLSEYF | 15

molecular target: ScBzz1-D2; test: as above
How it was run: as §1

Binder | SPOT peptide array binding signal intensity
RTIRKLPLMSLSEYF | 21

molecular target: ScCyk3; test: as above
How it was run: as §1

Binder | SPOT peptide array binding signal intensity
RTIRKLPLMSLSEYF | 28.5

molecular target: ScFus1; test: as above
How it was run: as §1

Binder | SPOT peptide array binding signal intensity
RTIRKLPLMSLSEYF | 328

molecular target: ScHof1; test: as above
How it was run: as §1

Binder | SPOT peptide array binding signal intensity
RTIRKLPLMSLSEYF | 3

molecular target: ScHse1; test: as above
How it was run: as §1

Binder | SPOT peptide array binding signal intensity
RTIRKLPLMSLSEYF | 1080

molecular target: ScLsb1; test: as above
How it was run: as §1

Binder | SPOT peptide array binding signal intensity
RTIRKLPLMSLSEYF | 2

molecular target: ScLsb2; test: as above
How it was run: as §1

Binder | SPOT peptide array binding signal intensity
RTIRKLPLMSLSEYF | ≤ 0

molecular target: ScLsb3; test: as above
How it was run: as §1

Binder | SPOT peptide array binding signal intensity
RTIRKLPLMSLSEYF | 639

molecular target: ScLsb4; test: as above
How it was run: as §1

Binder | SPOT peptide array binding signal intensity
RTIRKLPLMSLSEYF | 92

molecular target: ScMyo3; test: as above
How it was run: as §1

Binder | SPOT peptide array binding signal intensity
RTIRKLPLMSLSEYF | 2.5

molecular target: ScMyo5; test: as above
How it was run: as §1

Binder | SPOT peptide array binding signal intensity
RTIRKLPLMSLSEYF | 4.5

molecular target: ScNbp2; test: as above
How it was run: as §1

Binder | SPOT peptide array binding signal intensity
RTIRKLPLMSLSEYF | 556

molecular target: ScPex13; test: as above
How it was run: as §1

Binder | SPOT peptide array binding signal intensity
RTIRKLPLMSLSEYF | 54.2

molecular target: ScRvs167; test: as above
How it was run: as §1

Binder | SPOT peptide array binding signal intensity
RTIRKLPLMSLSEYF | 71.7

molecular target: ScSho1; test: as above
How it was run: as §1

Binder | SPOT peptide array binding signal intensity
RTIRKLPLMSLSEYF | 1040

molecular target: ScSla1-D1-D2; test: as above
How it was run: as §1

Binder | SPOT peptide array binding signal intensity
RTIRKLPLMSLSEYF | 290

molecular target: ScSla1-D3; test: as above
How it was run: as §1

Binder | SPOT peptide array binding signal intensity
RTIRKLPLMSLSEYF | 58.2

molecular target: SpAbp1-D1; test: as above
How it was run: as §1

Binder | SPOT peptide array binding signal intensity
RTIRKLPLMSLSEYF | 85.5

molecular target: SpBbc1; test: as above
How it was run: as §1

Binder | SPOT peptide array binding signal intensity
RTIRKLPLMSLSEYF | 1

molecular target: SpBzz1-D1; test: as above
How it was run: as §1

Binder | SPOT peptide array binding signal intensity
RTIRKLPLMSLSEYF | 109
